# High-throughput results as filed in PubChem BioAssay.
# SW480 rerep = induces DNA re-replication in SW480 colon adenocarcinoma cells. 340,000 compounds, 1.8% hits. Potency, µM (highest dose often 46.1 µM), for inactives: top-dose re-replication activation, actives largely listed as activators. AID 624297. SW480 DNA re-replication, Hoechst DNA content imaging, 48 h; also: % of control where 0% means no effect; nearly all actives have a fitted effect of over 55% in size
#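 250 cells/well; 23 nL cpd via pin tool; 48 hr, 37 C, 5% CO2; Hoechst 40 min; imager read of total nuclear intensity, ex 405/em 500-530 nm.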
# MCF10A rereplic = induces DNA re-replication in MCF 10a normal breast cells | MCF 10A DNA re-replication, Hoechst nuclear intensity, 48 h | Potency, µM (top dose mostly 46.1 µM), for inactives: at the top dose activity, positive = re-replication, actives largely listed as activators | 350,000 compounds, 2.9% hits | AID 624296; also: % of control where 0% means no effect; nearly all actives have a fitted effect of over 50% in size
# KB-V1 MDR tox = KB-V1 MDR subline cytotoxicity; KB-V1 MDR cells viability, CellTiter-Glo, 72 h; 400,000 compounds, 3.4% hits; Potency, µM (highest dose often 46.1 µM), most hits filed as cytotoxic; also: % is scaled to controls: 0 for no effect and ±100 for the full control effect; nearly all actives have a fitted effect of over 60% in size
#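 Drug-selected KB-V1 cells, grown in DMEM lacking phenol red with 10% FBS, receive compound titrations; after three days at 37 degrees C, surviving cell ATP is quantified by CellTiter-Glo luminescence and responses normalized and curve-fitted.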
# HT1080 IDH1KD tx = toxicity to HT-1080 IDH1 knockdown cells (counter line); HT-1080 IDH1 knockdown viability, ATP luminescence, 48 h; Potency, µM (highest dose often 46.1 µM), for inactives: at the highest dose activity, negative = toxicity, most hits filed as cytotoxic; 360,000 compounds, 2% hits; AID 686971;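 also: 0% = DMSO wells and -100% = cell-free medium wells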
#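 After a 2 h attachment period, IDH1KD HT-1080 cells took pin-transferred compound for 48 h at 37 °C; ATP-based luminescence after 10 min room-temperature reagent incubation reported viability.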
# KB-3-1 tox = KB-3-1 parental cell cytotoxicity; KB-3-1 viability, CellTiter-Glo ATP luminescence, 72 h; Potency, µM (series often up to 46.1 µM), most hits filed as cytotoxic; 400,000 compounds, 1.4% hits; AID 1347075; also: % is scaled to controls: 0 for no effect and ±100 for the full control effect; nearly all actives have a fitted effect of over 60% in size
#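 Luminescent ATP read-out (CellTiter-Glo) measures survival of drug-naive KB-3-1 cells after 72 h compound exposure at 37 °C. Titration series was screened from lowest to highest concentration, with DMSO vehicle plates as background controls.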
# HT1080NT lethal = kills 2HG-producing HT-1080-NT fibrosarcoma cells | Potency, µM (highest dose often 46.1 µM), without a hit: at the top dose activity, negative = less viability, most hits filed as cytotoxic | HT-1080-NT fibrosarcoma viability, CellTiter-Glo ATP luminescence, 48 h | 360,000 compounds, 1.6% hits;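 also: NT is the 2HG producing partner of a matched IDH1 knockdown line; 0% = DMSO-treated cells and -100% = media-only wells without cells; nearly all actives have a fitted effect of over 55% in size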
#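 A 48-hour cytotoxicity screen used HT-1080-NT cells plated 2 hours before compound delivery. ATP-based CellTiter-Glo luminescence measured viability, normalized to DMSO and no-cell controls.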
# The depositor's hits bear a star; i = inactive; ? = inconclusive; / = not tested or not shown. Most compounds without a hit are left out; they make up all but 7.9% or so of the library. Calls follow the shape of the dose curve; as a rule, active = well fitted curve in the direction sought with a large enough effect; inconclusive = small, poorly fitted or top-dose-only effect, or another doubt; inactive = no such curve, though single readings can be large; an effect the other way counts as inactive or inconclusive. Potency is read from the fitted curve at half-maximal effect.
SMILES,SW480 rerep,MCF10A rereplic,KB-V1 MDR tox,HT1080 IDH1KD tx,KB-3-1 tox,HT1080NT lethal
CCCSc1nnc2n(-c3cccc(C)c3)c(=O)c3c4c(sc3n12)CCCC4,/,/,23µM*,/,?,/
c1ccc(CCc2nn3c(Cn4nnc5ccccc54)nnc3s2)cc1,-8%,-1%,i,0%,i,-13%
O=C(CN(Cc1cccs1)S(=O)(=O)c1ccc(S(=O)(=O)NC2CCCCC2)cc1)Nc1ccccc1,29%,?,13µM*,-26%,?,-9%
COc1cccc2c1O/C(=N\O)C(C(=O)Nc1ccc(C)cc1)C2 (stereo not given),?,18µM*,i,15µM*,4.1µM*,?
Oc1cc(Nc2ccccc2)cc2cccnc12,18%,?,?,/,?,/
Cc1ccc(S(=O)(=O)N2CCOCC2)cc1NC(=O)CSc1nc2ccccc2c(=O)n1Cc1ccccc1,-1%,9%,8.2µM*,-3%,i,0%
CCc1cc2c(=O)[nH]c(N3CCCC3)nc2s1,?,0%,i,9%,i,6%
O=C(c1ccccc1)c1ccc(OCCCN2CCCC2)cc1,-1%,?,i,4%,i,17%
COc1ccc(CCC(=O)N2CCN(c3ccc(OC)cc3)CC2)cc1,7%,5%,?,4%,i,5%
Cc1nc2nc(-c3ccc(Cl)cc3Cl)nn2c(C)c1CCC(=O)Nc1ccc(F)cc1,/,/,i,/,i,/
Cc1ccc(Cn2c(=O)c3c(nc4n3CCN4Cc3ccco3)n(C)c2=O)cc1,-3%,9%,?,-6%,i,-19%
COc1ccc(CCNC(=O)C2CCN(Cc3nc(-c4ccccc4C)oc3C)CC2)cc1OC,2%,22%,7.3µM*,?,?,?
O=C(CSc1nc2ccccc2c(=O)n1Cc1ccccc1)Nc1ccc(Br)cc1C(=O)O,12%,23µM*,i,-9%,i,-16%
CC(=O)NCCc1nc2cc(NC(=O)c3ccccc3C)ccc2n1C,-2%,0.58µM*,?,0%,i,4%
Cc1ccc(N/C(N)=N/c2nc(C)cc(N3CCCCC3)n2)c(C)c1,?,18µM*,10µM*,?,16µM*,15µM*
COc1ccc(CCNC(=O)CCCn2c(=O)c3cccn3c3cccnc32)c(OC)c1,-15%,-3%,i,4%,i,25%
COc1ccc(-n2nnnc2SCC(=O)Nc2ccc3c(c2)OCCO3)cc1OC,5%,15%,9.2µM*,-4%,?,-27%
COc1ccc(-c2nn(-c3ccccc3)cc2/C=C/C(=O)O)cc1[N+](=O)[O-],?,?,i,18µM*,?,-13%
COCCNC(=O)C1CCCN(C(=O)c2ccc(F)c(C)c2)CC1 (stereo not given),/,/,?,4%,?,2%
CCCCCCCCCCOC(=O)C[N+](C)(C)C/C=C(/C)Cl,5%,23µM*,i,-10%,i,-8%
O=C(Nc1nc(-c2cccs2)c(-c2cccs2)s1)C1CCCC1,-9%,?,21µM*,-18%,?,-1%
Cc1cc(C)nc(-n2nc(C)cc2NC(=O)CN2CCCC(C)C2)n1 (stereo not given),4%,?,i,2µM*,i,1.3µM*
CCCn1nnc(NC(=O)COc2ccc(Cl)cc2)n1,-2%,8%,i,8%,i,7%
COc1cc(C(=O)NCc2cc(C)nc3ccccc23)cc(OC)c1OC,0%,-5%,i,2%,i,-6%
Nc1c(-c2cccc(Cl)c2)cnn1-c1cccc(C(F)(F)F)c1,3%,11%,21µM*,-28%,?,?
O=C(N/N=C/c1ccc(-c2ccc([N+](=O)[O-])cc2)o1)C(O)c1ccccc1 (stereo not given),?,22%,i,-1%,i,-1%
